PME-1 inh = blocks human protein phosphatase methylesterase 1 | Q9Y570 | recombinant PME-1, FP-Rh probe fluorescence polarization | inhibition, % at 5.9 µM | 0.53% of 320,000 active | AID 2130;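 active means inhibition above the campaign mean of all compounds plus 3 SD, cut at about 26% in these data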;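 further: competitive labeling of PME-1 active site by serine hydrolase directed probe; inhibitors block probe labeling so polarization falls and inhibition rises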
LYPLA1 inh = counter-screen for PME1 inhibitors: inhibitors of human LYPLA1; O75608; recombinant LYPLA1, FP-Rh probe fluorescence polarization; inhibition, % at 5.9 µM; 0.16% of 320,000 active;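 active means inhibition above the mean of all tested compounds plus 3 SD, set per campaign, cut at about 14% in these data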;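 further: inhibitors block serine hydrolase probe labeling of LYPLA1 so polarization falls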
Target sequence (O75608 whole entry, looked up): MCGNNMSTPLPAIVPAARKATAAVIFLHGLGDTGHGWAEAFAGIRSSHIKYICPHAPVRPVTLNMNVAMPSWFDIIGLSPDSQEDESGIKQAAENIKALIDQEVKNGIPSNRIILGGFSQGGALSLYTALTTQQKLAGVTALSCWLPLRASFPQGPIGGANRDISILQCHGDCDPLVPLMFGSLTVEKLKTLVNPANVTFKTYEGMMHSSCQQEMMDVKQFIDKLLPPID
PREPL inh = inhibits the human prolyl oligopeptidase-like enzyme | Q4J6C6 | recombinant PREPL, fluorescence polarization activity-based probe | inhibition, % at 5.96 µM | 0.68% of 320,000 active; in the data active means inhibition above about 43%
LYPLA2 inh = LYPLA2 (human) inhibition in PME1 counter-screen. AID 2177. 0.38% of 320,000 active. O95372. inhibition, % at 5.9 µM. recombinant LYPLA2, FP-Rh probe fluorescence polarization;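 active means inhibition above the screen-wide mean plus 3 SD, limit set per campaign, cut at about 26% in these data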
Target sequence (O95372 whole entry, looked up): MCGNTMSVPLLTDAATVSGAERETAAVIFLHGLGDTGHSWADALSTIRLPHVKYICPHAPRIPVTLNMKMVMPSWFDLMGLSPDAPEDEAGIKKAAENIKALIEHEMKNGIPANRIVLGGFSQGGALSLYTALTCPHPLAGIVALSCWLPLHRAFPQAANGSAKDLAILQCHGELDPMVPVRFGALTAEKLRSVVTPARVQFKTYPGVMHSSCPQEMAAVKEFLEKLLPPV
Fam108B inh = Fam108B inhibition, counter-screen for RBBP9 inhibitors | recombinant Fam108B, FP-Rh probe fluorescence polarization | inhibition, % at 9.51 µM | 0.33% of 300,000 active | AID 1947;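 active means inhibition above the screen mean inhibition plus 3 SD, computed separately per campaign, cut at about 18% in these data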;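 further: inhibitors lower polarization as less probe binds the enzyme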
Fam108b confirm = Fam108b (mouse) hydrolase inhibition, confirmation assay; shares compounds with Fam108B inh; recombinant Fam108b, FP-Rh probe fluorescence polarization; inhibition, % at 9.51 µM; 44% of 930 active; AID 1978;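 active means inhibition above a limit from the primary screen, the mean over all compounds plus 3 SD, cut at about 19% in these data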;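 further: inhibitors free the probe so polarization falls as inhibition rises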
Fam108b ABPP HTS = inhibits mouse Fam108b in gel-based ABPP; shares compounds with Fam108B inh; recombinant Fam108b, fluorophosphonate probe; inhibition, % at 20 µM; 44% of 260 active; in the data active means inhibition above about 40%
LYPLA1 conf = LYPLA1 (human) inhibition, confirmation counter-screen. 69% of 480 active. inhibition, % at 5.9 µM. AID 2233. shares compounds with LYPLA1 inh. recombinant LYPLA1, FP-Rh probe fluorescence polarization;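 active means mean inhibition across replicates above the hit cutoff set in the primary screen, cut at about 15% in these data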;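 further: loss of FP-Rh probe labeling of LYPLA1 seen as lower polarization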
LYPLA2 confirm = LYPLA2 (human) inhibition, confirmation counter-screen; shares compounds with LYPLA2 inh; recombinant LYPLA2, FP-Rh probe fluorescence polarization; inhibition, % at 5.9 µM; 72% of 1,100 active; AID 2232;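 active means mean inhibition across replicates above the hit cutoff set in the primary screen, cut at about 26% in these data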;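 further: blocked labeling of the enzyme by serine hydrolase FP-Rh probe lowers polarization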
Numbers stand for hits; 0 = inactive; - = no result shown. An excerpt weighted towards active compounds, which were near 1.3% of everything screened.

SMILES	PME-1 inh	LYPLA1 inh	PREPL inh	LYPLA2 inh	Fam108B inh	Fam108b confirm	LYPLA1 conf	others
CC(=O)N1CCN(c2ccc(NC(=O)c3ccc([N+](=O)[O-])cc3Cl)cc2)CC1	0	0	0	0	0	-	-
CN1/C(=C\C=C2/C(=O)Oc3ccccc3C2=O)C(C)(C)c2ccccc21	0	51	0	0	139	0	0
O=C(c1ccc2c(=O)n(Cc3ccccc3)c(=S)[nH]c2c1)N1CCOCC1	0	0	0	0	0	-	-
Cc1nc2ccccc2n2c(O)c(CC(=O)O)cc12	0	0	0	27	18	0	-	LYPLA2 confirm=0
C=CCn1c(C(C)NC(=O)c2cccc(C)c2)n[nH]c1=S (stereo not drawn)	0	0	0	0	0	-	-
O=C1CN(C(=O)c2cc([N+](=O)[O-])ccc2Cl)C(c2ccccc2)c2cc(F)ccc2N1 (stereo not drawn)	0	0	0	0	0	-	-
CCN(C(=O)C(C)N1C(=O)/C(=C/c2ccco2)SC1=S)C1CCS(=O)(=O)C1 (stereo not drawn)	0	0	0	0	0	-	-
CN(C)c1ccc(/C=C(\C#N)C(=O)NCc2ccco2)cc1	0	22	0	0	29	0	0
CCn1c(CSc2nnc(-c3ccncc3)n2C)nc2cc(C(=O)O)ccc21	40	37	0	41	29	37	41	Fam108b ABPP HTS=0;LYPLA2 confirm=36
Cn1c(O)c(/C=N/NC(=O)c2cc3ccccc3cc2O)c2ccccc21	70	15	0	0	36	31	16
O=C(C[n+]1cc(-c2ccc(Cl)cc2)n2c1CCCCC2)c1ccccc1	0	0	0	0	0	-	-
O=C1NC(=Nc2ccccc2Cl)S/C1=C\c1cc([N+](=O)[O-])ccc1O	0	27	0	0	33	42	31	Fam108b ABPP HTS=0
COc1ccc(C=NNC(=O)c2cc(O)c(O)c(O)c2)cc1COc1ccc(C(=O)OCC(C)C)cc1	-	-	-	-	-	-	-	Fam108b ABPP HTS=0
N=C1CCC(=N)c2c1c(O)c1ccccc1c2O	64	31	0	42	39	0	0	LYPLA2 confirm=0
Nc1c(Cl)ncnc1N/N=C/c1ccccn1	0	0	0	0	0	-	-
Cn1c(-c2ccc3c(c2)OCO3)cnc1NCc1cccc(O)c1	0	0	0	0	0	-	-
Cc1ccc(NCc2ccccc2F)cc1	0	0	0	0	19	0	-
COc1cccc(N=C2NC(=O)/C(=C/c3cc([N+](=O)[O-])ccc3O)S2)c1	0	17	0	0	19	0	41
CC1=CN2C(=N)/C(=C/c3ccc([N+](=O)[O-])o3)C(=O)N=C2S1	33	17	0	0	19	0	0
COC(=O)c1ccc(Cn2nnc3c(=O)[nH]c(C4CCCN(S(=O)(=O)c5ccccc5Cl)C4)nc32)cc1 (stereo not drawn)	0	0	0	0	0	-	-
O=C1c2cccc3c(O)ccc(c23)C(=O)N1Cc1ccccc1	0	21	0	31	28	28	24
O=C(CN1CCN(c2ccccc2O)CC1)Nc1ccc2c(c1)OCCCO2	0	0	0	0	-	-	-
CCc1ccc(CNC(=O)C2Cc3cc(S(=O)(=O)N4CCCC4)ccc3N2C(C)=O)cc1 (stereo not drawn)	0	0	0	0	0	-	-
CCc1cc(/C(Cc2ccc3ccccc3n2)=N\O)c(O)cc1O	34	0	0	0	25	30	-
Cc1ccccc1C(=O)NCC(=O)OC1CCCCC1=O (stereo not drawn)	0	0	0	0	0	-	-
O=C(CN(C(=O)Cn1nnc(-c2ccc(F)cc2)n1)c1cccc(F)c1)NC1CCCC1	0	0	0	0	0	-	-
O=C(Nc1cc(Sc2ccccn2)cc([N+](=O)[O-])c1)c1ccc([N+](=O)[O-])cc1	0	0	0	57	19	0	-	LYPLA2 confirm=0
CCCOc1ccc(/C(CC)=N/NC(=O)C2(C)CC2(Br)Br)cc1 (stereo not drawn)	0	17	0	28	41	0	0
CCN(CC(=O)Nc1ccc(NC(C)=O)cc1)C(=O)c1cccnc1Sc1ccc(C)c(C)c1	0	0	0	0	0	-	-

Screening results as filed in PubChem BioAssay.
